What follows are sequences tested on VDR:RXRa (NR concentration 270 nM, RXRa partner concentration 90 nM) (assay: PBM binding z-score (relative to random genomic background probes); higher = stronger binding; sequences stand for … in GC…GCGATTGACAGCGTAGAATGAAGG).
Description: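 Protein-binding microarray (Agilent 4x180K custom design, double-stranded 60-nt probes: 5' GC cap, 34-nt variable region, 24-nt constant primer region; full probe sequence given). Purified or IVT nuclear receptor:RXRα heterodimers (3:1 NR:RXRα, mostly 270:90 nM) or homodimers were incubated for 1 h in PBS with 2% milk and no ligand, then detected with Alexa488 antibodies. Fluorescence from o1-orientation probes (~5 replicates averaged) was converted to z-scores against 500 random hg19 background probes. Variable regions are seed direct-repeat (DR0–DR5) sites, all their single-nucleotide variants and half-site ablations.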
ATCTCTAGGTAACGTTCAGTGAAAGATCGATAGA was tested, and the PBM binding z-score was 0.101.
TCGCCTAGGTCATTGGGCCAGTATAGTACGCATC was tested, and the PBM binding z-score was 2.23.
CCTATTAGTTGACCATAATGGCAACCGAAGCTCG was tested, and the PBM binding z-score was 0.509.
With TCGAGTAGGTTATTCGGGGCATTCAGCCAACATA the PBM binding z-score was 4.03.
With ACTAGCAGGCCATGTTTGGGTCACTCAAACAAAG the PBM binding z-score was 0.631.
With TCTCGGAGAACACGAAGGTCAGAGCTTTCCAGAG the PBM binding z-score was 0.885.
For GCTCGGAGGACAAGGTCAGACCTTTGTCCGTAGA, the PBM binding z-score was 1.97.
ATCTCTAGGTAAAGTTCAGTGGAAGATCGATAGA showed a PBM binding z-score of 1.44.
In the case of CGAACTAGGTCATTGACATGACAGTGAATAGTAA, the PBM binding z-score is reported as 2.16.
GCGACTGGGTCAAAGCAGGTTACCATAAGGTTGG was tested, and the PBM binding z-score was 3.06.
Sequence TCATATACGTAAAGGTGAAAGTCGAACGATATGA has a PBM binding z-score of 1.05.
In the case of CGTCCAAGTTCAACTAAGGTAACGTAAAGCACGC, the PBM binding z-score is reported as 4.16.
With TCTGCCAGGTCAACGATGGTCAGCTAATCTGCTA the PBM binding z-score was 2.49.
For GTACCAAGGTGAATAGGTCGTTGGTGAGTAGGCG, the PBM binding z-score was 0.678.
In the case of CAAACTAGGTCAAGAGGTGAAAGTCCGCTTCCCG, the PBM binding z-score is reported as 2.93.
Sequence TCTGCTAGGTCAACGATGGTCAGCTGATCTGCTA has a PBM binding z-score of 1.73.
Sequence CCAGACAGGTGAGAAGGTACCTCAGCCTCGATTA has a PBM binding z-score of -0.437.
TTAATGAGGTTAAAGATCAGGGAACGTGGCGTCG was tested, and the PBM binding z-score was 2.4.
For CATACAGGGTCAGCTCGGCCAGAGTAGGGACGGC, the PBM binding z-score was 3.32.
In the case of ATCTCTAGGTCAAGTTCAGTGAAAGATCGATAGA, the PBM binding z-score is reported as 3.65.
AGAACGAGGGCAATGAGCTGATAGCACGGGTGGC gave a PBM binding z-score of -0.0572.
In the case of CGAACTAGGTCAGAACAGGATAGTGAAGGATGAT, the PBM binding z-score is reported as 0.322.
For CAAACTAGGTCAAAGGTCACAGTCGAGCCAACCA, the PBM binding z-score was 6.63.
Work on GCTCGGAGGACAAGGTTAGAGCTTTGTCCGTAGA yielded a PBM binding z-score of -0.341.
For TCTTGTAGGTCAACAGGAGGTTAAGAAAGATCGA, the PBM binding z-score was 3.79.
Work on TGAATGAGGTTAAAGATCAGCGAACGTGGCGTCG yielded a PBM binding z-score of 1.75.
Sequence GCATATAGGTAATAAAAGGTGAAAGTCCGATTGT has a PBM binding z-score of 0.675.
CCTACTGGGCCAGCAGGTCATTGATATCAACGTT was tested, and the PBM binding z-score was 1.26.
In the case of ATATGTAGGTTAAGGGTCATTCACGTTGGTTCGC, the PBM binding z-score is reported as 4.75.
GAAACGAGGGCATTCGAGTTGATAGCATGGCGAT gave a PBM binding z-score of 3.97.
TAGCCTAGGTCATGAGCCAGTATACCACGCGAAC gave a PBM binding z-score of 1.88.
Work on TCTTGTAGATCAAAGGTTAAGAAAGCCGAAGCCT yielded a PBM binding z-score of 1.37.
Work on GATACAGGGTCAAGGCCAGAGTGCGCGTATTGAT yielded a PBM binding z-score of 4.23.
CAAACTACGTCAAGAGGTCAAAGTCCGCTTCCCG was tested, and the PBM binding z-score was 5.03.
For CCAGACAGGTGAAAAGTAACTCAGTCTGGTACGC, the PBM binding z-score was 0.113.
CTCGAAAGGTCGGTTGAGATGAGTATACGGATAA gave a PBM binding z-score of 0.961.
Work on CGTCCAAGGTCATAGGATGTCAGTGAAGACAGAT yielded a PBM binding z-score of 4.77.
For ACTGTTAGTTGAGACGAGGGCAACCGATAGGTTG, the PBM binding z-score was 0.595.
TGTCAAAGTTCAAAGGTAACGCAAGTATCCACAC was tested, and the PBM binding z-score was 5.17.
With ATCTCTAGGTAAGACTCAGTTCAGTGAAGAACGC the PBM binding z-score was 0.833.

Source: the supplement of paper PMC6555819
